Shown are actives, neighbours in structure and some others; about 2% of the full set was active somewhere.
PrPC TRFRET: reduces human prion protein on the cell surface; P04156; cell surface PrPC, TR-FRET read-out; inhibition, % at 13.8 µM; 370,000 compounds, 0.43% hits; AID 720596; in the data active = inhibition above about 24%
PfHsp40 yeast: compounds rescuing yeast from Plasmodium falciparum HSP40 toxicity; S. cerevisiae expressing PfHsp40, growth rescue, ATP luminescence; growth rescue, % at 12.5 µM; 340,000 compounds, 0.68% hits; AID 504582; in the data active = growth rescue above about 28%, passing the limit was not always enough; inconclusive = no clear call, values can overlap the other calls;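 note: yeast W303a lacking pdr1 and pdr3 grown in galactose medium; growth measured after three days at 30 °C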
BJeLR viability: kills HRASV12-expressing BJeLR cells | BJeLR (HRASV12) viability, CellTiter-Glo ATP luminescence, 48 h | inhibition, % (test concentration not listed) | 300,000 compounds, 0.17% hits | AID 1554; in the data active = inhibition above about 50%; inconclusive = no clear call, values can overlap the other calls
CCHF vOTU inh: blocks the CCHF virus ovarian tumor domain protease; inhibition, % at 11.5 µM; 370,000 compounds, 0.55% hits; AID 651958; CCHFV vOTU protease, Pep-AMC fluorescence; in the data active = inhibition above about 30%
PrP 5UTR inh: inhibition of PrP 5' UTR reporter expression. cell-based PrP 5' UTR mRNA reporter, plate reader. inhibition, % (no concentration beside the values). 340,000 compounds, 0.35% hits. AID 488862; in the data active = inhibition above about 52%
Y pestis TopoI: inhibitors of Yersinia pestis topoisomerase I. Y. pestis Topo-I cleavage product accumulation, plate reader. activity, % at 10 µM. 360,000 compounds, 0.064% hits; in the data active = activity above about 50%, passing the limit was not always enough; inconclusive = no clear call, values can overlap the other calls
PrP UTR cherry: prion 5' UTR mRNA inhibition, cherry-pick retest; 1,100 compounds, 48% hits; shares compounds with PrP 5UTR inh; AID 504592; cell-based prion protein 5' UTR reporter, plate reader; inhibition, % at 2.5 µM; in the data active = inhibition above about 54%; inconclusive = no clear call, values can overlap the other calls
Large screens that a line does not name were inactive (follow-up assays come after a bar, where shown); ! = repeats disagree.

Cc1c(C(=O)OCC(C)C)[nH]c2c1C(=O)CC(c1ccco1)C2 (stereo not drawn)	PrP 5UTR inh 70 | PrP UTR cherry 85
CCCCc1c(-c2ccccc2OC)ncn1Cc1cc(F)ccc1F	none (no result: PfHsp40 yeast, BJeLR viability, PrP 5UTR inh, Y pestis TopoI)
COC(=O)C1=C(C)N(C)C(=NCc2ccc(C(F)(F)F)cc2)NC1c1cccc(F)c1 (stereo not drawn)	none (no result: PfHsp40 yeast, BJeLR viability, PrP 5UTR inh, Y pestis TopoI)
CCOC(=O)[C@@]12CCCC=C1N(CCc1ccc(Cl)cc1)C(=O)[C@H]2CC(=O)NCC12CC3CC(CC(C3)C1)C2	none (no result: PfHsp40 yeast, BJeLR viability, PrP 5UTR inh, Y pestis TopoI)
O=C(CS(=O)(=O)c1ccccc1)Nc1ccc(Cl)cn1	none
CC(C)c1ccc(/C=N/Nc2ccc(C(=O)O)cc2)cc1	PrP 5UTR inh 63.4 | PrP UTR cherry inactive
COCC(=O)N(c1ccc(C(C)(C)C)cc1)C(C(=O)NC(C)(C)C)c1cccnc1 (stereo not drawn)	none (no result: PfHsp40 yeast, BJeLR viability, CCHF vOTU inh, PrP 5UTR inh, Y pestis TopoI)
CC(C)c1ccc(S(=O)(=O)/N=C2\C=C(NS(=O)(=O)c3ccccc3)C(=O)c3ccccc32)cc1	CCHF vOTU inh 68
CCN(CC)c1ccc(/C=N/Nc2nc3ccccc3[nH]2)cc1	PrPC TRFRET 37
N#C/C(=C\c1cccc(Oc2ccccc2)c1)C(=O)N1CCOCC1	PfHsp40 yeast 235.1
CN(C)C(CNC(=O)c1ccc(NS(=O)(=O)c2ccc(F)c(F)c2)cc1)c1ccccc1 (stereo not drawn)	none
Cc1ccc(S(=O)(=O)NC(=O)NCc2ccc3c(c2)OCO3)cc1	PfHsp40 yeast 55
CCOC(=O)c1cnn(-c2ccccc2)c1NC(=O)CN1CCOCC1	PrP 5UTR inh 74.3 | PrP UTR cherry inactive
CC1CC(C)CN(C(=O)c2cccc(S(=O)(=O)Nc3cc(C(F)(F)F)ccc3Cl)c2)C1 (stereo not drawn)	PfHsp40 yeast 225
N#Cc1c(-c2ccccc2)nc(SCC(=O)N(c2ccccc2)c2ccccc2)[nH]c1=O	none
O=c1[nH]cnc2c1ncn2[C@@H]1O[C@H](CO)[C@@H](O)[C@H]1O	PrP 5UTR inh 79.3 | PrP UTR cherry inactive
COc1ccc(NC(=S)N/N=C2\CC(C)(C)Oc3ccc(O)cc32)cc1	PfHsp40 yeast 39.3
COc1ccccc1C(=O)Nc1nc2ccccc2s1	PrP 5UTR inh 91.7 | PrP UTR cherry 92.7
CCOC(=O)c1c(SC)[nH]c2c(Cl)cccc2c1=O	PfHsp40 yeast 93
CC(C)Oc1cc(C(=O)N2CCC(N3CCCCC3)CC2)ccc1Nc1nnc(Cl)c(Nc2ccccc2S(C)(=O)=O)n1	none (no result: PrPC TRFRET, BJeLR viability, CCHF vOTU inh)
CN(CC(=O)Nc1ccccc1Br)C(=O)c1ccc(COc2ccccc2)cc1	none
Cc1ccc(CN(C)C(=O)c2cccc(S(=O)(=O)N3CCc4ccccc43)c2)cc1	none (no result: BJeLR viability)
COc1cc(OC)cc(-c2csc(N3CCC(C(N)=O)CC3)n2)c1	none (no result: PfHsp40 yeast, BJeLR viability, CCHF vOTU inh, PrP 5UTR inh, Y pestis TopoI)
Cc1cccc(NC(=O)CSc2nc(-c3ccccc3)c(C#N)c(=O)[nH]2)c1C	none
CCCCOc1ccc(C(=O)NC2CCCCN(C)C2=O)cc1 (stereo not drawn)	none (no result: PfHsp40 yeast, BJeLR viability, PrP 5UTR inh, Y pestis TopoI)
Cc1c(/C=N/Nc2nc3ccccc3[nH]2)c2ccccc2n1C	BJeLR viability 65
Cc1[nH]c2ccccc2c1CC(=O)Nc1ccc(Oc2cccnc2)cc1	none (no result: PfHsp40 yeast, BJeLR viability, PrP 5UTR inh, Y pestis TopoI)
C[C@@H]1CCCCCCCCC(=O)OCCN[C@H](C)CCCCCCCCC(=O)OCCN[C@H](C)CCCCCCCCC(=O)OCCN1	PfHsp40 yeast 41 (no result: PrPC TRFRET, BJeLR viability, CCHF vOTU inh)
COc1ccc(Oc2nccc(-c3ccc(F)cc3)c2C#N)cc1	PrP 5UTR inh 76.4 | PrP UTR cherry inactive
CC(C)NC(=S)NC(=O)c1ccc(-c2ccccc2)cc1	PfHsp40 yeast 59
COC(=O)[C@]12C[C@H](CC(=O)N3CCN(C(=O)C4CC4)CC3)C(=O)N(Cc3ccccc3)C1=C[C@H](COCc1ccccc1)O[C@@H]2C	none (no result: PfHsp40 yeast, BJeLR viability, PrP 5UTR inh, Y pestis TopoI)
O=Nc1c(O)n(Cc2ccc(Cl)cc2Cl)c2ccccc12	PfHsp40 yeast 90.0
O=C(Cc1c[nH]c2ccccc12)Nc1ccc(Nc2cccnc2)c(-c2ccc(Cl)c(Cl)c2)c1	none (no result: PfHsp40 yeast, BJeLR viability, PrP 5UTR inh, Y pestis TopoI)
COC(=O)C1=COC(C)C2CN3CCc4c([nH]c5ccccc45)C3CC12 (stereo not drawn)	none
COc1cccc(NC(=S)NCCC(c2ccccc2)c2ccccc2)c1	none
Cc1ccc(S(=O)(=O)NC[C@@H]2C[C@H](c3ccccc3)ON2S(=O)(=O)c2ccc(C)cc2)cc1	none (no result: PfHsp40 yeast, BJeLR viability, CCHF vOTU inh, PrP 5UTR inh, Y pestis TopoI)
COC(=O)c1c(C)[nH]c(C(=O)C(C)OC(=O)C2CC(=O)N(c3ccc(C)cc3)C2)c1C (stereo not drawn)	none (no result: BJeLR viability)
O=C(Nc1ccccc1-c1nnn(CC(=O)N2CCOCC2)n1)c1ccccc1F	PfHsp40 yeast 42
COc1ccccc1NC(=S)N/N=C1\CC(C)(C)Oc2ccc(O)cc21	none
